High-throughput results from PubChem BioAssay.
PME-1 primary: PME-1 inhibitors via competitive probe labeling, primary screen, biochemical, fluorescence polarization, FP-Rh probe, HTS. Protein phosphatase methylesterase 1 (Homo sapiens), Q9Y570. recombinant PME-1. inhibition, % at 5.9 µM. hit rate 0.53% among 320,000;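 active = inhibition above the campaign mean of all compounds plus 3 SD, cut at about 26% in these data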;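 note: competitive labeling of PME-1 active site by serine hydrolase directed probe; 0% = PME-1 with DMSO and 100% = wells lacking PME-1 enzyme; inhibitors block probe labeling so polarization falls and inhibition rises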
Fam108B inh: mouse Fam108B serine hydrolase inhibitors, primary screen, counter-screen for RBBP9 inhibitor project, biochemical, fluorescence polarization; recombinant Fam108B, FP-Rh probe fluorescence polarization; inhibition, % at 9.51 µM; hit rate 0.33% among 300,000;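 active = inhibition above the screen mean inhibition plus 3 SD, computed separately per campaign, cut at about 18% in these data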;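 note: inhibitors lower polarization as less probe binds the enzyme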
LYPLA1 inh: LYPLA1 inhibitors, primary screen, counter-screen for PME1 inhibitor project, biochemical, fluorescence polarization, FP-Rh probe ABPP. Acyl-protein thioesterase 1 (Homo sapiens), O75608. recombinant LYPLA1. inhibition, % at 5.9 µM. hit rate 0.16% among 320,000. AID 2174, 2009;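 active = inhibition above the mean of all tested compounds plus 3 SD, set per campaign, cut at about 14% in these data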;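 note: inhibitors block serine hydrolase probe labeling of LYPLA1 so polarization falls; 0% = enzyme with DMSO and 100% = wells lacking LYPLA1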
PREPL inh: PREPL enzyme inhibitors, primary screen, biochemical, fluorescence polarization. Prolyl endopeptidase-like (Homo sapiens), Q4J6C6. recombinant PREPL, fluorescence polarization activity-based probe. inhibition, % at 5.96 µM. hit rate 0.68% among 320,000. AID 2751, 2010;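 note: 0% = enzyme with DMSO and 100% = wells lacking enzyme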
Target sequence (Q4J6C6 whole entry, looked up): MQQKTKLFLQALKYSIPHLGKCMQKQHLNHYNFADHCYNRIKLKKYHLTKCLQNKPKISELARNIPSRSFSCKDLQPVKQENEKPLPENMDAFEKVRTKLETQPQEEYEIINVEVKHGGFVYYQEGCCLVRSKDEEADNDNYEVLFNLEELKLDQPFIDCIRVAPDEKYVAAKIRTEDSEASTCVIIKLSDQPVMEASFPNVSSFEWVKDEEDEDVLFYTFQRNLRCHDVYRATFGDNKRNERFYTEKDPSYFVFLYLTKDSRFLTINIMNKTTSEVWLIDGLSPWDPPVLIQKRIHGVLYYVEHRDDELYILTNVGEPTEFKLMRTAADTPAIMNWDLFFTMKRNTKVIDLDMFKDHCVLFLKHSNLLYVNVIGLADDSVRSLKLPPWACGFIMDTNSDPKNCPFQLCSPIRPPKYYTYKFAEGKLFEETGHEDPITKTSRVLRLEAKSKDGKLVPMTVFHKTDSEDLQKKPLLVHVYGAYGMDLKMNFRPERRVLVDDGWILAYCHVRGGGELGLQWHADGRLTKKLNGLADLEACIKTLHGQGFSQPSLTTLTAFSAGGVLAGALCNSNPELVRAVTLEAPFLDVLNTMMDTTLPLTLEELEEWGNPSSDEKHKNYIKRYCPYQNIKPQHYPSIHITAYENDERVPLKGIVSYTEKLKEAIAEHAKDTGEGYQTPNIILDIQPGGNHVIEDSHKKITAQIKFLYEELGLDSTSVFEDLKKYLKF
LYPLA2 counter: LYPLA2 inhibitors, primary screen, counter-screen for PME1 inhibitor project, biochemical, fluorescence polarization, FP-Rh probe ABPP | recombinant LYPLA2 | hit rate 0.38% among 320,000 | inhibition, % at 5.9 µM;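 active = inhibition above the screen-wide mean plus 3 SD, limit set per campaign, cut at about 26% in these data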;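 note: 0% = LYPLA2 with DMSO and 100% = wells lacking LYPLA2 enzyme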
PREPL inh cf: human PREPL enzyme inhibitors, confirmation, biochemical, fluorescence polarization. shares compounds with PREPL inh. recombinant PREPL, fluorescence polarization activity probe. inhibition, % at 5.96 µM. hit rate 67% among 2,000. AID 2803, 2010;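 note: 0% = protein with DMSO and 100% = wells lacking protein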
Active calls of the source: *; . = not tested or not shown. Only some compounds are listed: those with a hit (about 1.3% of all), similar ones and a draw of the others. Cut-off read from the data, not from the text of the source, unless noted: active = inhibition above about 43%; inactive = the rest.

SMILES | PME-1 primary | Fam108B inh | LYPLA1 inh | PREPL inh | LYPLA2 counter | PREPL inh cf
COc1cc(NC(=O)[C@@H](NC(=O)N2CCn3c2nc2ccccc23)C(C)C)cc(OC)c1 | -0.8 | -1.9 | -1.4 | 20.0 | 5.8 | .
COc1ccc2[nH]c(C)c(C(=O)CN3CCN(C/C=C/c4ccccc4)CC3)c2c1 | 1.6 | 0.0 | 1.5 | 44.2* | 4.7 | 34.8
O=[N+]([O-])c1cc(C2Nc3cccc4cccc(c34)N2)ccc1Cl | 17.7 | 1.1 | -15.1 | 6.7 | -11.4 | .
CCOC(=O)CSc1nc2c(sc(=S)n2Cc2ccco2)c(=O)n1-c1ccccc1 | -2.5 | -4.0 | -3.0 | -0.7 | -1.8 | .
COC(=O)CCCC1=CC2=CC(=O)C(C)(OC(=O)c3cccs3)C(=O)C2=CN1CCc1c[nH]c2ccccc12 (centres undefined) | 15.6 | -0.6 | -2.4 | 44.5* | 1.4 | 22.5
O=C1/C(=C/c2ccc(Cl)cc2)SC(=S)N1CCC(=O)N1CCCCC1CCO (centres undefined) | -2.9 | -1.2 | 0.8 | 26.9 | -1.7 | .
Cc1cc(O)c(CN(C)C)c2c1C(=O)/C(=C/c1ccco1)O2 | -2.5 | -0.9 | -2.3 | -2.0 | 0.7 | .
O=C(Nc1c2c(nn1-c1ccc([N+](=O)[O-])cc1)CS(=O)(=O)C2)c1ccco1 | -6.3 | 0.4 | 0.3 | 5.5 | -0.6 | .
CCSc1ncc(/C=N/Nc2ccc(Cl)cc2)n1C | 21.3 | 9.1 | -2.0 | 43.1* | 1.8 | 35.9
COc1ccc(N2CCN(c3ccc4nnc(CCC(=O)Nc5ccc(C)cc5)n4n3)CC2)cc1 | -0.2 | -1.2 | -0.9 | 58.9* | -5.6 | 60.4*
Cc1cccc2c(=O)c(C(=O)NCc3cccs3)c[nH]c12 | 1.7 | 0.9 | -0.1 | 6.2 | 4.7 | .
COc1ccc(CCNC(=O)COC(=O)c2ccccn2)cc1 | . | . | . | 1.9 | . | .
Fc1ccc(CNc2ccc(N3CCN(Cc4ccccc4)CC3)cc2)cc1 | 3.1 | 3.3 | -1.4 | 45.6* | 12.0 | 40.2
O=C(Nc1cc(Cl)ccc1N1CCCC1)C1=COCCO1 | -2.5 | . | -1.9 | 44.8* | 5.8 | 32.2
O=C1/C(=C/c2ccccc2F)SC(=S)N1CCC(=O)N1CCCCC1CCO (centres undefined) | -2.2 | -6.6 | 0.1 | 45.8* | -1.5 | 43.2*
CCOC(=O)c1ccccc1NC(=O)Cc1c(C(=O)O)n(C)c2ccccc12 | 6.1 | -3.0 | -0.7 | 8.2 | -3.0 | .
CCCCN1C(=N)N([C@@H](C)CN2CCC[C@H]2CN2C(N)=NC[C@@H]2Cc2ccccc2)C[C@H]1Cc1ccccc1 | . | . | . | 53.6* | . | 44.0*
N#C/C(=C\c1ccc(Oc2ccc(C(F)(F)F)cc2[N+](=O)[O-])cc1)c1nc2ccccc2[nH]1 | 6.7 | 6.9 | -0.9 | 36.7 | -2.6 | .
CNC[C@H](Cc1cccc2ccccc12)NC[C@H](CCSC)NCC1CCC(C(C)(C)C)CC1 (some centres undefined) | . | . | . | 43.5* | . | 33.6
S=c1[nH]nc(-c2cc(-c3ccccc3)n[nH]2)n1/N=C/C=C/c1ccccc1 | 10.2 | -12.0 | -3.6 | -7.5 | -7.0 | .
CCOCCCN(C(=O)CCC(=O)Nc1cc(C)on1)C(C(=O)NC(C)(C)C)c1ccccc1Cl (centres undefined) | 0.9 | -6.5 | -1.4 | 3.5 | 2.5 | .
NC(=S)NNc1ccnc2cc(Cl)ccc12 | 4.9 | 0.5 | -0.5 | 14.9 | 1.4 | .
Cc1ccc(CN2CCSc3ccc(C(=O)NCC4CCCO4)cc32)cc1 (centres undefined) | 7.1 | 0.8 | -0.7 | 43.2* | 8.1 | 40.1
Cc1ccc(C(=O)O)cc1NC(=S)NC(=O)c1ccc(-c2ccc(Cl)cc2)o1 | 0.4 | -12.5 | 1.6 | 3.3 | 5.9 | .
COc1ccc(COCC(O)CN2CCC(CN3C(=O)c4cccc5cccc(c45)C3=O)CC2)cc1OC (centres undefined) | 2.8 | -0.5 | 2.6 | 24.2 | 5.4 | .
SMILES | PME-1 primary | Fam108B inh | LYPLA1 inh | PREPL inh | LYPLA2 counter | PREPL inh cf
CC(C)N(c1ccccc1)c1ccc(NC(=O)COC(=O)CCN2C(=O)c3cccc([N+](=O)[O-])c3C2=O)cc1 | 5.7 | 9.4 | -6.2 | 58.9* | 3.5 | 59.7*
COc1ccc(Nc2c3ccccc3nc3ccccc23)cc1 | -42.8 | 3.0 | -1.9 | 46.8* | -1.6 | 44.8*
CCOC(=O)[C@H]1[C@H]2COc3ccccc3[C@@H]2N2C(=O)CN(Cc3ccc(C)cc3)C(=O)[C@@]12C | . | . | . | -15.6 | . | .
COc1ccc(COC(=O)Nc2cc3c(C(F)(F)F)nn(C)c3s2)cc1 | -0.6 | -2.2 | -6.9 | 45.2* | -3.7 | 36.1
O=c1cc(N2CCCCC2)c(-c2ccccc2)nn1Cc1ccc(Cl)cc1 | 8.4 | -0.2 | -2.5 | 4.8 | 2.0 | .
CN(C)c1ccc(C(CNC(=O)c2ccc(-c3ccccc3)cc2)N2CCOCC2)cc1 (centres undefined) | -1.9 | -1.5 | -1.6 | 46.8* | 2.3 | 64.8*
COc1ccc(NC(=O)c2ccc(-c3ccc(-c4noc(C)n4)cc3C)cc2)cc1N1CCN(C)CC1 | 6.8 | 5.7 | 2.8 | 75.7* | 1.8 | 60.5*
CCOC(=O)/C(C#N)=C\c1ccc(N2CCN(C/C=C/c3ccccc3)CC2)cc1 | -18.0 | -13.1 | 6.1 | 51.1* | 18.9 | 45.9*
COc1ccc(C(=O)N2CCC3(CC2)NCCc2[nH]cnc23)cc1 | 4.6 | -1.3 | 5.7 | 1.0 | 8.6 | .
Cc1cccc(C(=O)N/N=C/c2cc(Br)c(Br)o2)c1 | -6.4 | 0.7 | -6.6 | 6.7 | -3.2 | .
Cc1ccc(C(=O)OC(C)CN2C(C)CCCC2C)cc1 (centres undefined) | -7.3 | 0.2 | -0.5 | -4.6 | 0.1 | .
CC(=O)Nc1cccc(NC(=O)CSc2nnc3ccc(-c4ccncc4)nn23)c1 | -1.9 | 0.2 | 1.1 | -1.4 | -0.2 | .
Cn1cccc1Cc1nnc(SCC(=O)N2CCN(c3ccccc3)CC2)n1-c1ccc(F)cc1 | -0.8 | 2.8 | -3.0 | 49.4* | 0.3 | 36.6
CN(C)c1ccc(N=C/C=C2\N(C)c3ccccc3C2(C)C)cc1 | 2.1 | 1.1 | -1.5 | 70.0* | -2.2 | 68.3*
O=[N+]([O-])c1ccc(N2CCN(c3ccc(F)cc3)CC2)cc1 | 0.6 | -2.5 | -2.6 | 30.4 | -5.8 | .
CC(/C=C/c1ccco1)=N/NC(=O)c1ccc(C)nc1 | -3.9 | 3.8 | 0.2 | 60.2* | 1.4 | 16.6
CCn1nc([N+](=O)[O-])c(C(C#N)c2nc3ccccc3n2C)c(Cl)c1=O (centres undefined) | 16.8 | 8.5 | 2.7 | 14.2 | 6.6 | .
N#CC1=C(N)C(C#N)(C#N)C(c2cccnc2)C2CC(c3ccccc3)CC=C12 (centres undefined) | 53.8* | 2.4 | -2.6 | 44.1* | 6.2 | 31.6
